Assay outcomes as filed in PubChem BioAssay.
An excerpt weighted towards active compounds, which were near 32% of everything screened.
CYP2C9 inh: blocks human cytochrome P450 2C9. P11712. CYP2C9 Supersomes, luciferin-H conversion, luminescence. inhibition, % at 5 µM. 96,000 tested, 20% active. AID 777;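 active = blocking of liver enzyme CYP2C9 beyond about 50% at 5 µM, limit read from the data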
Target sequence (P11712 whole entry, looked up): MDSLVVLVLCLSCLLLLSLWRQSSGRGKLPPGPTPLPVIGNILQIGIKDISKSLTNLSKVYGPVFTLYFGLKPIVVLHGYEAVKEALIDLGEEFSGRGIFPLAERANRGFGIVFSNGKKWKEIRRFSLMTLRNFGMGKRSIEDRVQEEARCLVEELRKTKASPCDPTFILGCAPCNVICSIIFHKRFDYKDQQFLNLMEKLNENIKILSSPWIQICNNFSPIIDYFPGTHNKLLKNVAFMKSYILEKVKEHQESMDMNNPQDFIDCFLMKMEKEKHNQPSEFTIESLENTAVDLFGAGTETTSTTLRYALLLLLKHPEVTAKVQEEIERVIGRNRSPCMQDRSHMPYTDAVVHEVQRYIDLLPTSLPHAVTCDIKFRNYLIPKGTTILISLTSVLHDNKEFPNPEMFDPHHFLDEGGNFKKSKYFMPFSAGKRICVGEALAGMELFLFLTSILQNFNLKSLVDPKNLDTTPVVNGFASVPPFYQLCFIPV
CYP2C19 act: cytochrome P450 2C19 (human) activation; P33261; recombinant CYP2C19, luciferin-H EGE luminescence; active compounds read high; 0 = fully inhibited enzyme, 1 = untreated enzyme; activation factor at 5 µM; 96,000 tested, under 10 active; AID 1025;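 active = activation factor of at least 2 at 5 µM in the primary screen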;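 note: 0 = wells with 2.5 mM tranylcypromine and 1 = vehicle-only wells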
PostGolgi ctrl: growth of the yeast control strain, post-Golgi counter-screen; 98,000 tested, 5% active; inhibition, % at 10 µM; efflux-deficient yeast background strain, growth absorbance A615, 16 h; AID 738
CYP2C19 inh: inhibitors of human CYP2C19; CYP2C19 Supersomes, luciferin-H EGE luminescence, 30 min; inhibition, % at 5 µM; 96,000 tested, 21% active; P33261;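 active = CYP2C19 inhibition above a set limit at 5 µM in the primary screen, cut at about 50% in these data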;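 note: plate controls were negative control wells for no effect and 2.5 mM tranylcypromine positive control for full effect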
CYP2C9 act: activators of human CYP2C9 | 96,000 tested, 1.4% active | activation factor at 5 µM | P11712 | AID 1024 | recombinant CYP2C9, luciferin-H conversion, luminescence; active compounds read high; factor 1 = untreated enzyme, 0 = blocked;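 active = activation factor of 2 or more for CYP2C9 at a 5 µM dose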;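 note: 0 = sulfaphenazole-blocked wells and 1 = vehicle-only wells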
PostGolgi yeast: growth inhibition of a yeast mutant, post-Golgi transport screen; AID 739; inhibition, % at 10 µM; 98,000 tested, 0.9% active; post-Golgi transport phenotypic cell assay;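 note: yeast cells grown in 1536-well plates; yeast grown about 18 h at 30C before absorbance read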
Active calls of the source: *; . = not tested or not shown. Cut-off read from the data, not from the text of the source, unless noted: active = inhibition above about 30%; inactive = the rest.

SMILES	CYP2C9 inh	CYP2C19 act	PostGolgi ctrl	CYP2C19 inh	CYP2C9 act	PostGolgi yeast
O=C(CCN1CCCCCC1)Nc1cccc(Cl)c1	-9	0.9	-3	6	1.1	-1
COc1ccccc1-c1nnc(SCC(=O)N2CCC(C)CC2)o1	-291	0.2	5	76*	3.9*	8
Fc1ccccc1Cn1nnc(-c2ccc3c(c2)OCO3)n1	58*	0.2	4	76*	0.4	6
Cc1cccc(Nc2ncc3c(n2)CC(c2ccco2)CC3=O)c1 (stereo unspecified)	16	1	20	4	0.8	-1
Cc1ccc(-n2nc(C)c3c2OC(N)=C(C#N)C3c2ccoc2)cc1 (stereo unspecified)	64*	0.7	-6	26	0.4	-3
CCn1ncc(Br)c1C(=O)Nc1sc2c(c1C(N)=O)CCC2	21	0.7	-4	27	0.8	6
COC(=O)c1ccc(Oc2nc(Nc3ccc(C)c(C)c3)nc(N(C)C)n2)cc1	71*	0.4	10	56*	0.3	-1
COCCn1c(SCCN2CCCCC2)nc2ccccc2c1=O	5	0.7	13	31	1	-1
CCCc1ccc(OCC(O)CN2CCN(c3ccccc3)CC2)cc1 (stereo unspecified)	38	0.3	85*	73*	0.6	72*
COc1cc(CCC(=O)Nc2cc(Cl)ccc2N2CCN(C)CC2)cc(OC)c1OC	46	0.4	-3	64*	0.5	-3
CCOc1cc(C(=O)NCCOC)ccc1OC	-3	1	8	2	1	27
CCSc1nnc(NC(=O)c2csc3c2CCC(C)C3)s1 (stereo unspecified)	82*	1.2	7	-20	0.2	-5
COc1ccc(NC(=O)C(CCS(C)(=O)=O)N2C(=O)c3ccccc3C2=O)cc1 (stereo unspecified)	46	1	4	4	0.5	-3
COc1cc(CNCCc2c[nH]c3ccccc23)ccc1OCc1ccc(F)cc1	47	0.4	41*	63*	0.5	-1
CCOc1ccccc1C(=O)NCc1ccc2c(c1)OCO2	42	0	9	98*	0.6	12
COc1ccc(S(=O)(=O)Nc2ccc(S(=O)(=O)N3CCOCC3)cc2)cc1	94*	0.4	9	60*	0.1	-14
COC(=O)C1CSC(C(=O)OC)N1C(=O)CN1CC(C)OC(C)C1 (stereo unspecified)	-13	1	-1	-1	1.1	24
CCOC(=O)C1=C(O)/C(=C\c2cccc(OC)c2)N=C1C	28	0.3	-2	65*	0.7	-4
CSCC[C@H](NC(=O)OC(C)(C)C)c1nnc(SCc2ccc(F)cc2)o1	78*	0.1	0	88*	0.2	21
Cc1cc2c(cc1C)NC(c1c(C)n(C)n(-c3ccccc3)c1=O)C1=C(CC(C)(C)CC1=O)N2 (stereo unspecified)	-17	1.1	1	-6	1.2	-13
CCOC(=O)c1cnc(SC)nc1Oc1cccc(NC(=O)c2cccc(Cl)c2Cl)c1	74*	0.9	6	14	0.3	0
Cc1cc(NC(=O)CSc2nnc(C3CC3)n2Cc2ccccc2)no1	40	0.7	3	31	0.6	6
O=S(=O)(c1ccc(Cl)c(Cl)c1)c1snnc1-c1ccccc1	90*	0	52*	99*	0.1	25
Cc1onc(-c2ccccc2Cl)c1C(=O)OCC(=O)N1CCCc2ccccc21	96*	0.1	4	94*	0	-2
O=c1cc(-c2ccccc2)nc2nc(COc3ccccc3)[nH]n12	28	1	0	5	0.7	-3
SMILES	CYP2C9 inh	CYP2C19 act	PostGolgi ctrl	CYP2C19 inh	CYP2C9 act	PostGolgi yeast
CCCN(CCC)C(=O)c1c(C)[nH]c(C(=O)OCC)c1C	11	1	8	-1	0.9	-3
O=C(Nc1ccc(-c2cn3ccsc3n2)cc1)c1ccc(F)c(S(=O)(=O)N2CCOCC2)c1	46	0.8	22	15	0.5	4
COc1ccc(OC2C(=O)N(c3ccc(F)cc3)C2c2ccc(OC)c(OC)c2)cc1 (stereo unspecified)	7	1	14	3	0.9	0
O=C1CC(N2CCN(Cc3ccccc3)CC2)C(=O)N1c1ccc2c(c1)OCCO2 (stereo unspecified)	2	0.8	-5	22	1	-1
C=CCNC(=S)NNC(=O)c1ccc(OC(C)C)cc1	4	0.9	5	14	1	-8
c1ccc(-c2nnc(-c3ccncc3)o2)cc1	-7	0.2	3	76*	1.1	0
CCn1c(/C=C/c2ccccc2)nc2ccccc21	-163	0.6	13	44	2.6*	4
